# Data taken from PubChem BioAssay (EPA / NIEHS).
# Activity calls are given as the source filed them. The calls were made as follows: active = hit-call score of the fitted dose curve at least 0.9, where 1 is the maximum; inactive = score below 0.9.
# Assay: CCTE_Deisenroth_5AR_NBTE_donor: CCTE's 5alpha-reductase NanoBRET Target Engagement Assay […], Deisenroth Lab (AID 2284319)
# Settings: actives raise or lower the signal
# Experimental: CCTE_Deisenroth_5AR NBTE (5alpha-reductase NanoBRET Target Engagement Assay) is a cell-based, single-readout assay that uses HEK293T, a human kidney cell line, with measurements taken at 5 hours after chemical dosing in a 384 well plate. This assay includes a primary and secondary screen as well as an autofluorscence screen.CCTE_Deisenroth_5AR NBTE_donor is one of four assay components measured from the CCTE_Deisenroth_5AR NBTE assay. It is designed to make measurements of donor luminescence, as detected by bioluminescence intensity emission signals using spectrometry technology.Data from the assay component CCTE_Deisenroth_5AR NBTE_donor was analyzed into 1 assay endpoint. This assay endpoint, CCTE_Deisenroth_5AR NBTE_donor, was analyzed with bidirectional fitting relative to DMSO as the negative control and baseline of activity. Using a type of inducible reporter, gain or loss-of-signal activity can be used to understand changes in the donor luminescence as related to 5alpha-reductase catalytic function. Furthermore, this assay endpoint can be referred to as a secondary readout, because this assay has produced multiple assay endpoints where this one serves an artifact detection function.
# For transient expression of the SRD5A2-NanoLuc fusion protein, HEK293T cells are reverse transfected with pNLF1-C-SRD5A2 expression vector and incubated for 20 hours to facilitate fusion protein expression. For assay setup, 384-well non-binding surface (NBS) microplates are pre-dispensed with test chemical across an 8-point concentration series (10 nM - 29.9 uM) with two technical replicates per run. Cell suspensions are dispensed into the microplates and incubated with test chemical for a duration of three hours. Following pre-incubation with test chemical, the testosterone tracer is dispensed into each well and incubated an additional two hours. The total incubation period with test chemical is five hours, with testosterone tracer added the final two hours to reach target engagement equilibrium. For the NanoBRET endpoint measurements, a solution of Nano-Glo substrate and extracellular NanoLuc inhibitor solution is added to each test well and immediately scanned on a plate reader configured with multichromatic emission settings for donor luminescence ([…]) and acceptor fluorescence ([…]). DMSO solvent controls are included as baseline control. Plate-matched samples are run with mock tracer conditions or testosterone tracer to discriminate any potential non-specific substrate interference.
Compound,outcome,AC50
C[C@@H]1C[C@@H]([C@H](O)CC2CC(=O)NC(=O)C2)C(=O)[C@@H](C)C1,inactive,–
CC(C)(c1ccc(OCC2CO2)cc1)c1ccc(OCC2CO2)cc1 (stereo unspecified),inactive,–
C[C@H]1CCCC(=O)CCC/C=C/c2cc(O)cc(O)c2C(=O)O1,inactive,–
O=C(OC1CCCCC1)c1ccccc1C(=O)OC1CCCCC1,inactive,–
O=[N+]([O-])c1ccc(O)c([N+](=O)[O-])c1,inactive,–
CCN1CCC2(CC1)COc1cc3c(cc12)N(C(=O)c1ccc(-c2ccc(-c4nnc(C)o4)cc2C)cc1)CC3,–,2.7 µM (active)
O=C1C(Cl)=C(Cl)C(=O)c2ccccc21,–,50 µM (active)
CCC[CH2][Sn]([CH2]CCC)([CH2]CCC)[O]C(=O)c1ccccc1,–,5.2 µM (active)
CCC1(c2ccc(N)cc2)CCC(=O)NC1=O (stereo unspecified),inactive,–
C=C(C)C(=O)[O][Sn]([CH2]CCC)([CH2]CCC)[CH2]CCC,–,5.38 µM (active)
CC(=O)[O][Hg][c]1ccccc1,–,27.1 µM (active)
N#CN=C(N)N,inactive,–
O=C(O)C(F)(F)C(F)(F)C(F)(F)C(F)(F)C(F)(F)C(F)(F)C(F)(F)C(F)(F)C(F)(F)C(F)(F)F,inactive,–
CCOP(=S)(OCC)Oc1nc(Cl)c(Cl)cc1Cl,inactive,–
O=C(Nc1ccc2[nH]ccc2c1)c1cc2cc(F)ccc2n1Cc1cccc(F)c1,inactive,–
c1cc[c]([Hg][c]2ccccc2)cc1,inactive,–
